# Assay results from ChEMBL document CHEMBL1961873, “Compounds: GSK PKIS; Assays: Nanosyn kinase panel” (2012).
# How the values were obtained:
# [1] = target: Tyrosine-protein kinase SYK (Homo sapiens) (UniProt P43405); conditions: at 1 µM
# [2] = target: T1, Tyrosine-protein kinase Tec (Homo sapiens) (UniProt P42680); conditions: at 0.1 µM
# T1 sequence (whole entry): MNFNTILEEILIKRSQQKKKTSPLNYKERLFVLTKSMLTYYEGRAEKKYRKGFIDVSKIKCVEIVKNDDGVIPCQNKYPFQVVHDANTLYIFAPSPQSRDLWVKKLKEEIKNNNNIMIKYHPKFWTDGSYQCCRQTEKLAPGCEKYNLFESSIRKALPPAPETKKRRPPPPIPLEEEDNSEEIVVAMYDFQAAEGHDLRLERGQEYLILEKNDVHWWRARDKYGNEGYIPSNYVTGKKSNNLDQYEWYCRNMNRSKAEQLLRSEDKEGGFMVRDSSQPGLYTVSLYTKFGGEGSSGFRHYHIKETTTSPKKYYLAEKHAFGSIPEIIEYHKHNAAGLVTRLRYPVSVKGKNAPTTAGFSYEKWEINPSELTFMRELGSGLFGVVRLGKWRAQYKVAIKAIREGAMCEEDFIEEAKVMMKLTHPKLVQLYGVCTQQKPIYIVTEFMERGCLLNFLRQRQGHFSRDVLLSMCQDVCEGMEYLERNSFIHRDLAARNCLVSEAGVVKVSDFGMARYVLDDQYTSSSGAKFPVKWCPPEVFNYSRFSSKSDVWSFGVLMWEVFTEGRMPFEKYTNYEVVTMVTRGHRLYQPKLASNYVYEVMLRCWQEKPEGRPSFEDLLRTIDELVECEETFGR
# [3] = target: T1, Tyrosine-protein kinase Tec (Homo sapiens); conditions: at 1 µM
# [4] = target: Angiopoietin-1 receptor (Homo sapiens) (UniProt Q02763); conditions: at 0.1 µM
# [5] = target: Angiopoietin-1 receptor (Homo sapiens) (UniProt Q02763); conditions: at 1 µM
# [6] = target: T2, Non-receptor tyrosine-protein kinase TNK1 (Homo sapiens) (UniProt Q13470); conditions: at 0.1 µM
# T2 sequence (whole entry): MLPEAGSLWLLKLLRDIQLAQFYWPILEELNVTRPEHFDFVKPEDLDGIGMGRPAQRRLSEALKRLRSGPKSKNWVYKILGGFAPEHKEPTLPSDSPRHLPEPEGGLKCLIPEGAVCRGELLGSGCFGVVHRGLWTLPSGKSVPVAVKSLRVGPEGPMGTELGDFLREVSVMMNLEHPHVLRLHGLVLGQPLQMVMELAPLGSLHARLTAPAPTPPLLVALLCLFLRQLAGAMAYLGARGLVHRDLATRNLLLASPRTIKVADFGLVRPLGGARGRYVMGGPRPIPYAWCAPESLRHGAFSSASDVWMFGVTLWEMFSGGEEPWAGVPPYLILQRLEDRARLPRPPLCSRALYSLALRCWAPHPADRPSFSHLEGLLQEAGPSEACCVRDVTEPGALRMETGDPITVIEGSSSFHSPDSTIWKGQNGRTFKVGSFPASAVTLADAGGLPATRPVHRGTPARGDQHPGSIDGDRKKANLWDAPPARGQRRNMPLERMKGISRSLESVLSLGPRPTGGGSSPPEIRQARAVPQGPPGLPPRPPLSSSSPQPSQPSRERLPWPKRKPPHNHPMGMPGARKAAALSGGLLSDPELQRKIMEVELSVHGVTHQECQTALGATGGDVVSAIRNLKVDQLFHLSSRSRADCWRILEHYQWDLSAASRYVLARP
# [7] = target: T2, Non-receptor tyrosine-protein kinase TNK1 (Homo sapiens); conditions: at 1 µM
# [8] = target: Activated CDC42 kinase 1 (Homo sapiens) (UniProt Q07912); conditions: at 0.1 µM
# Sequence of Activated CDC42 kinase 1 (Homo sapiens) (Q07912 whole entry, looked up): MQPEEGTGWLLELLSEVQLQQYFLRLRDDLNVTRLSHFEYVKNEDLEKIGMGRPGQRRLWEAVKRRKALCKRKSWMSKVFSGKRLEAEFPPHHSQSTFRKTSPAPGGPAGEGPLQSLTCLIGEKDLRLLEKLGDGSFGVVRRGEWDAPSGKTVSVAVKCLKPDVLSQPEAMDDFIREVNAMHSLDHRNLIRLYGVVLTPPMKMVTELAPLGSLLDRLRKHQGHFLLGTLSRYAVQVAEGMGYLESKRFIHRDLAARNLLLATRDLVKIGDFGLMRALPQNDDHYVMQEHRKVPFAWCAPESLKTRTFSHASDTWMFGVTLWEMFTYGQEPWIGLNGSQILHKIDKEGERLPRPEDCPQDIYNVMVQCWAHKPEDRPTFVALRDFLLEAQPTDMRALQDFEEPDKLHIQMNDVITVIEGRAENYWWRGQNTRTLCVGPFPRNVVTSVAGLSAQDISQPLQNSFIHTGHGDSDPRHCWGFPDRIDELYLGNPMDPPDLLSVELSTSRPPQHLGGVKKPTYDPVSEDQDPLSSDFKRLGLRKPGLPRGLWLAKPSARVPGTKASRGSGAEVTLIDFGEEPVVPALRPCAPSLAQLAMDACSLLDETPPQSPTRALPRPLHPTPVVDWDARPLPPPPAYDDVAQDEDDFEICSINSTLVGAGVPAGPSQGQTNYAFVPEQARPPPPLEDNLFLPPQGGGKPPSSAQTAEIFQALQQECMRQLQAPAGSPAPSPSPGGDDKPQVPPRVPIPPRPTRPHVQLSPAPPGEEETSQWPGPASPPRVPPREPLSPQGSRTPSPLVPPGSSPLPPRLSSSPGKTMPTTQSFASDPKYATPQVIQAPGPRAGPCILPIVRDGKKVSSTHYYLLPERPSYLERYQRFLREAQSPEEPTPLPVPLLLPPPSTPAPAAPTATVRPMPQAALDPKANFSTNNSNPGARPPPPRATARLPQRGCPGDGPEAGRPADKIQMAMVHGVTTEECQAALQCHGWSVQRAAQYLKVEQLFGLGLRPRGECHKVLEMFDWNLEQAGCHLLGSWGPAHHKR
# [9] = target: Activated CDC42 kinase 1 (Homo sapiens) (UniProt Q07912); conditions: at 1 µM
# [10] = target: High affinity nerve growth factor receptor (Homo sapiens) (UniProt P04629); conditions: at 0.1 µM
# Sequence of High affinity nerve growth factor receptor (Homo sapiens) (P04629 33-796 limits assumed): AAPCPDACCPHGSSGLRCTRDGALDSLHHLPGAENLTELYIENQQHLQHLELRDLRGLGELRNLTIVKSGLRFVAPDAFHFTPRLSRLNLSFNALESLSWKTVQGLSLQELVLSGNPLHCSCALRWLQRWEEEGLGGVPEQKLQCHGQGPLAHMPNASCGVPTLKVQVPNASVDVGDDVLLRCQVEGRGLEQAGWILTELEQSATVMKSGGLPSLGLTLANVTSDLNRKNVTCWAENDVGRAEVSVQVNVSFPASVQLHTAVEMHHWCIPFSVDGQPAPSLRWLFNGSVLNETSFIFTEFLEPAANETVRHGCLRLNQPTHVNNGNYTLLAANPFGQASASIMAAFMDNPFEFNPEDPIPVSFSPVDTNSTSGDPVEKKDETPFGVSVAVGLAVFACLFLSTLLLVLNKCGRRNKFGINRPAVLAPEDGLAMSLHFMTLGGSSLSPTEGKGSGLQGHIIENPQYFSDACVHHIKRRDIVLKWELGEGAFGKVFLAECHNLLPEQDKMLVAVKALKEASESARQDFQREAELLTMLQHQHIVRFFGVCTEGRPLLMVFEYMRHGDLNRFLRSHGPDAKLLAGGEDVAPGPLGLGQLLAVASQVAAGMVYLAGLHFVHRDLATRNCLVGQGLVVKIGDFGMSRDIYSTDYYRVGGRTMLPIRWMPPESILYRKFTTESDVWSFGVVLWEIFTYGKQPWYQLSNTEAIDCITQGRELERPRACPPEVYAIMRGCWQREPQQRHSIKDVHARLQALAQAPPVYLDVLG
# [11] = target: High affinity nerve growth factor receptor (Homo sapiens) (UniProt P04629); conditions: at 1 µM
# [12] = target: BDNF/NT-3 growth factors receptor (Homo sapiens) (UniProt Q16620); conditions: at 0.1 µM
# Sequence of BDNF/NT-3 growth factors receptor (Homo sapiens) (Q16620 32-822 limits assumed): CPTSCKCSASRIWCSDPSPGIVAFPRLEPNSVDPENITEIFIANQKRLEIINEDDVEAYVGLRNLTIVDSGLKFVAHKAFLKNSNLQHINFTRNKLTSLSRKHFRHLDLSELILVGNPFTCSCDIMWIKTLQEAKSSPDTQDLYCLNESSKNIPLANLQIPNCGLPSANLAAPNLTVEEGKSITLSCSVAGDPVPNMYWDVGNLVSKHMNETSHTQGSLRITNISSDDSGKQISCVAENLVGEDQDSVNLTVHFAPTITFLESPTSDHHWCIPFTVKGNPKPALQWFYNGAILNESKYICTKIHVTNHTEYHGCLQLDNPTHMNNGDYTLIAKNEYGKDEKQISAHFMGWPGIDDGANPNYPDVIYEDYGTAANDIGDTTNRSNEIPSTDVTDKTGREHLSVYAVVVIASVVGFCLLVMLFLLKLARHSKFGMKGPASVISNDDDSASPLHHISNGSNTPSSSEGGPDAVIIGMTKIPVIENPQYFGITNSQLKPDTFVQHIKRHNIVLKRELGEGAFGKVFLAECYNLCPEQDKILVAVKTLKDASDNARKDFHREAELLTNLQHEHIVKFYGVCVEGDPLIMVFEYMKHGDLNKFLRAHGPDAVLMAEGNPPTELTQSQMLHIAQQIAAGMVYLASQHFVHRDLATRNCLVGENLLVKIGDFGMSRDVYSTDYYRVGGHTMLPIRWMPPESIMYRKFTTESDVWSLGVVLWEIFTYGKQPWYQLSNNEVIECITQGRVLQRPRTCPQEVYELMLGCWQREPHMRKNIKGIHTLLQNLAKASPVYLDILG
# [13] = target: BDNF/NT-3 growth factors receptor (Homo sapiens) (UniProt Q16620); conditions: at 1 µM
# [14] = target: NT-3 growth factor receptor (Homo sapiens) (UniProt Q16288); conditions: at 0.1 µM
# Sequence of NT-3 growth factor receptor (Homo sapiens) (Q16288 32-839 limits assumed): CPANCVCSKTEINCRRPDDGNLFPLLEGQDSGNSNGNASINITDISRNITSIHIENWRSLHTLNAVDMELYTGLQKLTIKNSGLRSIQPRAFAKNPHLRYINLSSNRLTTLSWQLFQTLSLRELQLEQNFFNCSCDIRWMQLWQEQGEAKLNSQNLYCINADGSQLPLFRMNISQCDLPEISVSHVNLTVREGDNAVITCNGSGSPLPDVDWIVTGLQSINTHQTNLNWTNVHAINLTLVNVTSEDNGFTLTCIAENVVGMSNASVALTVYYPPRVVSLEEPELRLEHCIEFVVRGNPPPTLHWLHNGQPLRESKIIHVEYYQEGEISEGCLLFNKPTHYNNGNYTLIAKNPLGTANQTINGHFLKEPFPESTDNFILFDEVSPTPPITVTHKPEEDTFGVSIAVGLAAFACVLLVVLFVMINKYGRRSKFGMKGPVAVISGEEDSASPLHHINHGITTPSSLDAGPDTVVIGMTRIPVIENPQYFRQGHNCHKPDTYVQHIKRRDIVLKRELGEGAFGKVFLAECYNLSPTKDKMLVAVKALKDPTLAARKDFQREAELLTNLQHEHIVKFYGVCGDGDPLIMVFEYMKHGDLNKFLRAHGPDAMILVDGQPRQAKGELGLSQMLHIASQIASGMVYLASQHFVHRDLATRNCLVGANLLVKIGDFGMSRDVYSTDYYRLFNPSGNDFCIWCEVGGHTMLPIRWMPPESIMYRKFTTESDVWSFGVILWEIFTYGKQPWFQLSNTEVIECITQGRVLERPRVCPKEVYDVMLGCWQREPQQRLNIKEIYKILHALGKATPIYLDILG
# [15] = target: NT-3 growth factor receptor (Homo sapiens) (UniProt Q16288); conditions: at 1 µM
# [16] = target: T3, Tyrosine-protein kinase TXK (Homo sapiens) (UniProt P42681); conditions: at 0.1 µM
# T3 sequence (whole entry): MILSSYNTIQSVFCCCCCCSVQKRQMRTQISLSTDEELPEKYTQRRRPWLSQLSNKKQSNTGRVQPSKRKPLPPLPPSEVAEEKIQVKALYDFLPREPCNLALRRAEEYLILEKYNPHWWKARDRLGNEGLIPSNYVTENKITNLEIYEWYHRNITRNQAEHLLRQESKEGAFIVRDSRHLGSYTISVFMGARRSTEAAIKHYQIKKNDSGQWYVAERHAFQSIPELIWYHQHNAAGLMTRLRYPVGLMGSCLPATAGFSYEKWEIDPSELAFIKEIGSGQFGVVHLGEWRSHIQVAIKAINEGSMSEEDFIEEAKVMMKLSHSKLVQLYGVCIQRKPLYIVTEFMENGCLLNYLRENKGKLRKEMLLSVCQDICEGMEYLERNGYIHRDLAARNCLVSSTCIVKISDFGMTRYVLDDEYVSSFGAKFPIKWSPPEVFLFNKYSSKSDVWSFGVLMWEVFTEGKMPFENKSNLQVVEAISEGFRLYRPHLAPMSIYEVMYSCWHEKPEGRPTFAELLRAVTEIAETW
# [17] = target: T3, Tyrosine-protein kinase TXK (Homo sapiens); conditions: at 1 µM
# [18] = target: Non-receptor tyrosine-protein kinase TYK2 (Homo sapiens) (UniProt P29597); conditions: at 0.1 µM;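 further: each value is a mean of the inhibition readings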
# Sequence of Non-receptor tyrosine-protein kinase TYK2 (Homo sapiens) (P29597 whole entry): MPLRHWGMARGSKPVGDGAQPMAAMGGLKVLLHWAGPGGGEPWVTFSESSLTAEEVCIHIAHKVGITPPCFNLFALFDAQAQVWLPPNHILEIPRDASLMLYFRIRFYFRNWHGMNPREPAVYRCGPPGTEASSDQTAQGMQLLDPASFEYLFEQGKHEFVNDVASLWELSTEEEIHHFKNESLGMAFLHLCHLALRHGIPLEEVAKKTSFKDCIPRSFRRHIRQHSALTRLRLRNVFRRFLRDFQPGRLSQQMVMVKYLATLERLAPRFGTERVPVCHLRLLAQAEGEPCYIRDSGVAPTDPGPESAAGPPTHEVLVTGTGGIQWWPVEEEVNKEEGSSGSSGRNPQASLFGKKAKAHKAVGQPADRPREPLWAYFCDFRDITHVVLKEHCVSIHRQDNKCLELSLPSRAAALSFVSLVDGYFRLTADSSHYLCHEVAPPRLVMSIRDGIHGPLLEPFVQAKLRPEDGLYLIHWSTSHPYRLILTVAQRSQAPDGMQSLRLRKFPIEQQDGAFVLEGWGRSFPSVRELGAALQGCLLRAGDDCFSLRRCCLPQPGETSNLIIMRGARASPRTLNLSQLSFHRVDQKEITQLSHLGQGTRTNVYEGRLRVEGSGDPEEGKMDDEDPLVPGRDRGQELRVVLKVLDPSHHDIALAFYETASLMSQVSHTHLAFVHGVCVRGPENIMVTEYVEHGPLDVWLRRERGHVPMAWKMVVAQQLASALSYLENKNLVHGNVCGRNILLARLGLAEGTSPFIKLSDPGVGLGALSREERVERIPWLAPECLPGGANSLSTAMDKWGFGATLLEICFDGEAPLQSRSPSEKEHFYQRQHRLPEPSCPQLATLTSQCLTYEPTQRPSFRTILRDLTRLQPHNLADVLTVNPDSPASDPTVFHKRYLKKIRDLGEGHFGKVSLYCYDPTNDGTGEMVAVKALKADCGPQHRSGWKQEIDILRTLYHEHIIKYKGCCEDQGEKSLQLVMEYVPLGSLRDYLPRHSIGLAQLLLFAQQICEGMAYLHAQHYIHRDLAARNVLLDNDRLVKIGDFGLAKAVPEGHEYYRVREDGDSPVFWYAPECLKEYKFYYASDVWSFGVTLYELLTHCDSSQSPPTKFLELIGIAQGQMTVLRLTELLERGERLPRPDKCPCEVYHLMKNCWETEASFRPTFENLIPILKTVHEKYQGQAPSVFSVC
# [19] = target: T4, Dual specificity protein kinase TTK (Homo sapiens) (UniProt P33981); conditions: at 1 µM;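 further: reported figures are mean TTK inhibition at 1 µM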
# T4 sequence (whole entry): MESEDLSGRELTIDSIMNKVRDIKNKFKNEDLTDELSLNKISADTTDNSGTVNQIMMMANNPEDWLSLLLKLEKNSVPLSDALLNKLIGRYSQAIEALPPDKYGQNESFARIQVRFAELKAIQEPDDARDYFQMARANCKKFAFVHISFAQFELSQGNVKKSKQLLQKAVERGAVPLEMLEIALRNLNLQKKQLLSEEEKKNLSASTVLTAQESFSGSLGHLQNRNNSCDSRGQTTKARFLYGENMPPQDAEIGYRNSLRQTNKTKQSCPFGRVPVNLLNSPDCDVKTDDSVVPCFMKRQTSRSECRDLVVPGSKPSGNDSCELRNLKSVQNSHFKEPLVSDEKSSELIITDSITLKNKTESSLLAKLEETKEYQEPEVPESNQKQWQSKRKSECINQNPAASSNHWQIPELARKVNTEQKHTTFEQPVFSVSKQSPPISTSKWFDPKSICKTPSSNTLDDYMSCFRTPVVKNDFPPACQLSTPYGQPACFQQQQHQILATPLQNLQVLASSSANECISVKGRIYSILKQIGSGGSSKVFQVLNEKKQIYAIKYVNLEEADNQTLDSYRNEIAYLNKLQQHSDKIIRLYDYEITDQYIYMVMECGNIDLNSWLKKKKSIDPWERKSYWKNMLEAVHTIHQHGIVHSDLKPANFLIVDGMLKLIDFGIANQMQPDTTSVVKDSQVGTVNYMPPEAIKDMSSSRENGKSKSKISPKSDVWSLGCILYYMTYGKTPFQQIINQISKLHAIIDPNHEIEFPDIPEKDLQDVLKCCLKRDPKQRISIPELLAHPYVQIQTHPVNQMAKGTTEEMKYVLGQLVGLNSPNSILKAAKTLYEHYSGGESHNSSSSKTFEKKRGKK
# [20] = target: T5, Aurora kinase A (Homo sapiens) (UniProt O14965); conditions: at 0.1 µM;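 further: each reported value is a mean percent inhibition of Aurora-A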
# T5 sequence (whole entry): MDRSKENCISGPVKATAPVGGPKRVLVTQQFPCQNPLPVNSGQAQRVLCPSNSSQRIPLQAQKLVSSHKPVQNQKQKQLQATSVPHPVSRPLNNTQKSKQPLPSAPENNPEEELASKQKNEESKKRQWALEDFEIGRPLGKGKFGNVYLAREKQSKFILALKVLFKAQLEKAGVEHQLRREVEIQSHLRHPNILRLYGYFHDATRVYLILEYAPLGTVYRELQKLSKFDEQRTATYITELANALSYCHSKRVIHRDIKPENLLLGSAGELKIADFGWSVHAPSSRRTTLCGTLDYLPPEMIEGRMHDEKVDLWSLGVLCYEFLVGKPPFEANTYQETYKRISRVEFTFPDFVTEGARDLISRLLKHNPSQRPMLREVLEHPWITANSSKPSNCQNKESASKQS
SMILES,inhibition [1] [%],inhibition [2] [%],inhibition [3] [%],inhibition [4] [%],inhibition [5] [%],inhibition [6] [%],inhibition [7] [%],inhibition [8] [%],inhibition [9] [%],inhibition [10] [%],inhibition [11] [%],inhibition [12] [%],inhibition [13] [%],inhibition [14] [%],inhibition [15] [%],inhibition [16] [%],inhibition [17] [%],inhibition [18] [%],inhibition [19] [%],inhibition [20] [%]
CS(=O)(=O)CCNCc1ccc(-c2ccc3ncnc(Nc4ccc(OCc5ccccc5)c(C(F)(F)F)c4)c3c2)o1,-5.62,0.36,3.4,0.1,4.31,1.84,9.92,0.97,1.65,2,-0.59,2.63,2.63,2.74,1.42,-2.21,4.38,-7.44,9.83,2.91
COc1ccc2[nH]c3c4[nH]c5ccc(OC)cc5c4c4c(c3c2c1)C(=O)NC4=O,10.5,6.89,31,1.36,5,63.6,89,5.57,16,3.47,16.6,7.79,33.9,8.83,41.5,2.51,14.6,-2.11,34.6,7.28
COc1cc(N2CCN(C(C)C)CC2)ccc1Nc1nc(Nc2ccc(F)cc2C(N)=O)c2cc[nH]c2n1,35.9,6.32,3.59,4.35,3.7,34.7,74.1,10.8,61.7,-1.19,4.26,-0.6,3.09,-0.87,-0.43,8.7,5.7,-1.63,85.6,2.91
COc1cc(/C=N/Nc2ncnc3[nH]ncc23)ccc1O,14.2,8.19,38.6,2.16,9.2,4.02,18.9,1.76,8.52,2.3,3.15,3.49,10.7,2.95,11.2,5.2,24.9,-2.44,13.4,6.3
CCn1c(-c2nonc2N)nc2c(C#CC(C)(C)O)nc(OC[C@H](N)c3ccccc3)cc21,4.13,6.27,3.05,5.91,6.74,1.23,-4.26,0.7,3.88,0.42,3.54,1.58,2.5,1.64,6.42,7.32,3.73,-2.11,11.2,2.4
COc1cccc(-c2c[nH]c3c(N/N=C/c4ccncc4)ncnc23)c1,4.79,3.87,16.5,4.98,27.5,10,41.7,1.63,15.3,6.49,7.45,2.41,19.4,4.04,23.3,4.87,16.8,1.21,10.6,4.07
Nc1ncc(-c2cccc(S(N)(=O)=O)c2)c2scc(-c3ccc(F)c(Cl)c3)c12,-4.44,25.8,75.2,2.99,11.1,6.81,36,5.03,36.6,1.33,2.2,2.61,3.28,1.75,1.1,82,91.6,-1.25,14.3,3.16
